MITF primary – MITF inhibitors, primary screen, biochemical, AlphaScreen, human. AlphaScreen MITF homodimerization, bead proximity signal. actives 0.91% (n = 650,000). inhibition, % at 2.6 µM. Microphthalmia-associated transcription factor (Homo sapiens), O75030; in the data active means inhibition above about 50%;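 further: 0% = vehicle wells with protein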
Target sequence (O75030 whole entry, looked up): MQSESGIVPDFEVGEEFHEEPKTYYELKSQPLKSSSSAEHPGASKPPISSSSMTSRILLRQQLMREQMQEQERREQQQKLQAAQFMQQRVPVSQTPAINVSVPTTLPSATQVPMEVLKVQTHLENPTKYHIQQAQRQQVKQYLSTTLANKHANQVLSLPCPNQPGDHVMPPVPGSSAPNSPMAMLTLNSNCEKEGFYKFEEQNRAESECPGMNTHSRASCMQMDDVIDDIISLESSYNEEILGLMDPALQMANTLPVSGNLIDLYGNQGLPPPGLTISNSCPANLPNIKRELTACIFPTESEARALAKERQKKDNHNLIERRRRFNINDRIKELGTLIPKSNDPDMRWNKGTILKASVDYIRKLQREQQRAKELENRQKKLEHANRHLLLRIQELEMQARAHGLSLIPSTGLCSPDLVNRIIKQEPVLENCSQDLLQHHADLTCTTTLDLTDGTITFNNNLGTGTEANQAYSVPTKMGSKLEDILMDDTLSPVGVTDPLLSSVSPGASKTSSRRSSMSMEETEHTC
GPR151 ag – activators of human GPR151, primary screen, cell-based, PathHunter beta-arrestin, luminescence | PathHunter beta-arrestin GPR151 cells | AID 1508602, 2020 | actives 1% (n = 650,000) | activation, % at 11.2 µM; in the data active means activation above about 4.9%;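 further: 0% = median of compound wells and 100% = cells with positive control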
TEAD-YAP inh – TEAD-YAP interaction inhibition, primary screen, TEAD-YAP interaction inhibitor project, luminescence, HEK-TIYL cells. TEAD-Gal4/YAP UAS-luciferase luminescence. inhibition, % at 9.12 µM. actives 1.4% (n = 640,000). AID 1259422, 2018; in the data active means inhibition above about 32%;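 further: 0% = median of test compound wells and 100% = reference inhibitor wells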
FBW7 act – FBW7 E3 ligase activators, primary screen, biochemical, AlphaScreen, human. AID 1259310, 2017. AlphaScreen FBW7–phospho-cyclin E peptide binding, activator screen. normalized activity (activation), % at 26.1 µM. actives 0.13% (n = 650,000). F-box/WD repeat-containing protein 7 (Homo sapiens), Q969H0; in the data active means normalized activity above about 1.9%;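 further: purified mutant Fbw7 with reduced substrate affinity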
GPR151 confirm – GPR151 activators, triplicate retest, confirmation, cell-based, PathHunter beta-arrestin, luminescence; shares compounds with GPR151 ag; GPR151 PathHunter beta-arrestin cells, 90 min; % of EA-reagent control over plate median; activation, % at 11.2 µM; 6,700 tested, under 10 active;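 active means mean percent activation across replicates above the confirmation screen cutoff of 4.91%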
GPR119 counter – GPR119 activators in beta-arrestin cells, counter-screen for GPR151 activator project, cell-based, PathHunter beta-arrestin, luminescence, triplicate; shares compounds with GPR151 ag; 90 min; 0 = compound-well median, 100 = enzyme-acceptor control; activation, % at 11.2 µM; actives 0.3% (n = 6,700); AID 1508611, 2020;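 active means mean percent activation in the counterscreen above 29.09%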;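 further: counterscreen on off-target GPR119 to flag nonselective hits from the GPR151 activator screen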
An asterisk follows results filed as active; / = no result shown. Sampled rows, rich in hits. Any-hit rate of the full collection: about 3.5%.

SMILES | MITF primary | GPR151 ag | TEAD-YAP inh | FBW7 act | GPR151 confirm | GPR119 counter
Cc1cnn(C)c1C(=O)Nc1c2c(nn1-c1nc3ccccc3s1)CCC2 | 4 | 20* | 1 | 0 | 0 | -2
COc1ccc(S(=O)(=O)Nc2ccc(O)c(Br)c2)cc1 | 1 | 5.9* | 4 | 0 | 1 | 12
COC(=O)Cc1cc(=O)oc2c(OC)c(OC)ccc12 | 4 | 2 | -4 | 0 | / | /
O=C1C(=O)N(c2nc3ccc(Br)cc3s2)C(c2ccc(F)cc2)/C1=C(\O)c1ccccc1 (centres undefined) | 7 | 1 | 8 | 0 | / | /
Cc1ccc2c(c1)cc(CN(Cc1cccs1)C(=O)C1CC1)c1nnnn12 | 17 | 5.4* | -3 | 1 | 0 | 4
Nc1nc(NCc2ccccc2)cc(-c2csc3ccccc23)n1 | 8 | 0 | 2 | 0 | / | /
CC(Oc1cccc(Cl)c1)C(=O)Nc1nccs1 (centres undefined) | 0 | 6.0* | 0 | 0 | -1 | -10
CC(=NCCO)c1c(-c2ccccc2)[nH]n(-c2nc3ccccc3s2)c1=O | -13 | -1 | -7 | 0 | / | /
O=C(CN1CCN(Cc2ccccc2Cl)C1=O)NC1CCCCCCC1 | 4 | 0 | -5 | 0 | / | /
O=c1c2sc3ccc([N+](=O)[O-])cc3c2[nH]c(=S)n1Cc1ccccn1 | 6 | 8.8* | 2 | 0 | -1 | -8
O=C(COc1ccc(Cl)cc1Cl)Nc1cccc(NC(=O)c2ccco2)c1 | 8 | 11* | -23 | 0 | 0 | 2
C/C(=N\NC(=O)c1ccc(F)cc1)c1ccccc1 | -2 | 5.4* | -51 | 0 | 0 | 7
COC(=O)c1ccc(Cl)cc1NC(=O)N(C(C)C)C1CCN(C(C)=O)CC1 | 1 | 7.0* | -9 | 0 | 2 | -1
COc1cc2[nH]c(=O)n(CCCC(=O)NCc3ccccc3Cl)c(=O)c2cc1OC | 0 | 6.8* | -12 | 0 | 1 | 4
S=C(NCc1ccc(Cl)cc1)N1CCC2(CC1)OCCO2 | 0 | 0 | 1 | 0 | / | /
CONC(=O)Nc1ccccc1[N+](=O)[O-] | 2 | 1 | 12 | 0 | / | /
Cc1cccn2c(=O)c(C=NCc3ccccc3)c(NCc3ccco3)nc12 | 11 | 0 | -6 | 0 | / | /
CC(=O)Nc1ccc(NC(=O)CSc2ncnc3c2cnn3-c2ccc(C)cc2C)cc1 | 3 | 5.2* | 10 | 0 | 0 | 8
Cc1noc(C)c1NC(=O)N1CCC2(CC1)NCCc1c2[nH]c2ccc(Cl)cc12 | 14 | -1 | -5 | 0 | / | /
O=C(Cn1cc(/C=C2\SC(=S)NC2=O)c2ccccc21)NCc1cccs1 | 7 | 6.8* | 6 | 0 | 1 | -3
CC(C)N(CCNc1nc(NC2CCN(Cc3ccccc3)CC2)nc2c1ncn2-c1ccccc1)C(C)C | -1 | 4 | 6 | 0 | / | /
COc1ccc(C2(CC(=O)N3CC[C@@H](O)C3)CC(=O)N(CCC(C)C)C2=O)cc1 (some centres undefined) | 2 | 6.7* | 8 | 1 | 0 | 3
COc1ccc(C(=O)NCc2nnc(SCC(=O)c3ccccc3)n2C)cc1 | 13 | 6.5* | -6 | 0 | -1 | 1
CCOCCCNC(=S)N1CCC(NC(=O)c2ccco2)CC1 | 6 | 5.9* | -3 | 0 | 0 | -2
CCOC(=O)c1c(N)sc(C)c1-c1cccc(Cl)c1 | 2 | 0 | 2 | 0 | / | /
SMILES | MITF primary | GPR151 ag | TEAD-YAP inh | FBW7 act | GPR151 confirm | GPR119 counter
N#C/C(=C\c1ccc(-c2cc(Cl)ccc2Cl)o1)C(=O)Nc1cccc2ncccc12 | -1 | 5.7* | / | / | 0 | 8
COc1ccc(OC)c(CN2CCN(c3ccccc3OC)CC2)c1 | 23 | -1 | 3 | 1 | / | /
CN(C)CCN(Cc1ccccc1)C1CCN(Cc2ccncc2)CC1 | -3 | 0 | 1 | 0 | / | /
CN(Cc1nc(-c2ccccc2)no1)S(=O)(=O)c1ccc(Cl)cc1 | 3 | 5.5* | 5 | 0 | -1 | -8
COC(=O)c1cc(-c2ccccc2)sc1NC(=O)CN1C(=O)c2ccccc2C1=O | 6 | 15* | 5 | 0 | 0 | 2
Oc1c(C2=NCCNC(C(F)(F)F)=C2)ccc2ccccc12 | 11 | -1 | -59 | 0 | / | /
COc1ccc(OC)c(S(=O)(=O)Nc2cc3c(C(C)=O)c(C)oc3c3ccccc23)c1 | -6 | 5.7* | -3 | 0 | 0 | -6
COc1ccc2c(c1)CC(C(=O)Nc1nc3ccc(-c4cn[nH]c4)cc3s1)CO2 (centres undefined) | 14 | -1 | 20 | 1 | / | /
COc1ccccc1N(CC(=O)Nc1ccccc1Cl)S(C)(=O)=O | 15 | 1 | -7 | 0 | / | /
FC(F)(F)c1cccc(CNc2cc(Nc3nccc4ccccc34)ncn2)c1 | 15 | 6.7* | -2 | 0 | 0 | -4
COc1ccc(NC(=O)/C=C/C(=O)O)cc1 | 4 | -2 | -7 | 0 | / | /
N#Cc1ccc(NC(=O)c2cnc(Cl)c(Cl)c2)cc1 | 9 | -1 | 11 | 0 | / | /
COc1ccc(CCNc2nc(Nc3ccc(N4CCOCC4)cc3)nc3c2ncn3-c2ccccc2)cc1 | 12 | 6.5* | 12 | 0 | 0 | 10
Cc1ccc(N(CC(=O)NCCC2=CCCCC2)S(C)(=O)=O)cc1Cl | 18 | 15* | 3 | 0 | 1 | -8
Cc1cnc(CN2Cc3ccccc3OC(C)C2)[nH]1 (centres undefined) | -3 | 0 | -8 | 0 | / | /
O=C(O)COc1ccccc1/C=C1/SC(=S)N(c2cccnc2)C1=O | 7 | 2 | 7 | 0 | / | /
CC1(C)C(=O)OC(c2ccccc2F)C2(CCCCC2)C1=O (centres undefined) | 4 | 5.3* | 1 | 0 | 0 | -5
COc1ccc(NS(=O)(=O)c2ccc(Br)c(C(=O)Nc3ccccc3)c2)cc1 | 3 | 6.2* | 0 | 0 | 0 | 12
CCOC(=O)N1CCN(C(=O)c2ccc(CN3CCC(Cc4ccccc4)CC3)cc2)CC1 | -8 | 4.9* | 4 | 0 | 1 | 15
c1ccc(C2=NCCCO2)cc1 | -22 | 10* | 9 | 0 | 1 | -6
CCn1c(COc2ncnc3ccccc23)nc2cc(S(=O)(=O)N(C)C)ccc21 | 2 | 5.2* | -4 | 0 | -1 | 0

Screening results from PubChem.
